Screening results as filed in PubChem BioAssay.
KKLEB cytotox: CF airway cell cytotoxicity counter-screen; KKLEB CF airway cells viability, ATPlite luminescence, overnight; active compounds read low; cells stimulated with P. aeruginosa culture filtrate; activity change (cytotoxicity), % at 5 µM; 360,000 compounds, 0.36% hits;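 active = corrected activity change at or below -50% at 5 µM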
Peg3 prom inh: Peg3 promoter activity inhibition; HeLa PEG-Prom luciferase reporter, luminescence, overnight; inhibition, % at 20 µM; 360,000 compounds, 1.7% hits;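 active = inhibition of at least 50% at 20 µM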
B2AR ag: agonists of human beta-2 adrenergic receptor inducing internalization. P07550. Am2.2-beta2AR cells, FAP receptor internalization, flow cytometry. response, % (concentration not given with the values). 340,000 compounds, 0.43% hits. AID 504454;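 active = response above a set limit, near 3 SD of response in nonfluorescent compounds, cut at about 42% in these data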
Target sequence (P07550 whole entry, looked up): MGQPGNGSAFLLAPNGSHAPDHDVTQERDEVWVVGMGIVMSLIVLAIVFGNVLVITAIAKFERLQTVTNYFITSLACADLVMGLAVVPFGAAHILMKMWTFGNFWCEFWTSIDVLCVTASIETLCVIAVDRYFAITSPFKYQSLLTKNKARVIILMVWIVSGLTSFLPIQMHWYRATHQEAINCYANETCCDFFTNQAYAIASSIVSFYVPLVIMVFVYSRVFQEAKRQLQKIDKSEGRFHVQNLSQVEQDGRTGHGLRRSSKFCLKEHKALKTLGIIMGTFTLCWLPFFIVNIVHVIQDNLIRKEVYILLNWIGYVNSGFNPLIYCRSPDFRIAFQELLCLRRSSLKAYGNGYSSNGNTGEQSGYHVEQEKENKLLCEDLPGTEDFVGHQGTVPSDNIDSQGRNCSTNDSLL
CF NFkB block: cystic fibrosis NF-kB activation inhibition | KKLEB NF-kB-GFP reporter, PAF-induced, GFP fluorescence overnight | inhibition, % at 5 µM | 360,000 compounds, 0.86% hits | AID 588850;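 active = at least 50% inhibition at 5 µM, scaled per plate between neutral and stimulator controls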;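 also: PAF is a Pseudomonas aeruginosa culture filtrate used as stimulus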
HIF-2a inh: inhibitors of HIF-2a; AID 624352; inhibition, % at 18.8 µM; 786-0 RCC cells HIF-2a reporter, luciferase luminescence, overnight; 360,000 compounds, 0.72% hits;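 active = inhibition of the luminescence signal of 40% or more relative to plate controls, in a single-dose primary screen at 18.75 µM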
MITF TRPM1 inh: MITF TRPM1 promoter inhibition in SK-MEL-5 cells; SK-MEL-5 TRPM1 promoter luciferase, 24 h; inhibition, % at 12.5 µM; 330,000 compounds, 0.83% hits;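 active = mean inhibition across replicates of 60% or more, whatever share of single replicates reaches that level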
Mdm2 MdmX conf: confirmation of inhibitors of human Mdm2/MdmX interaction, set 2; shares compounds with HIF-2a inh; AID 504601; inhibition, % at 8 µM; SaOS-2 split-luciferase Mdm2/MdmX complementation, luminescence; 740 compounds, 99% hits;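 active = mean inhibition of the luminescence signal across two replicates at or above 26 percent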
HIF-2a inh conf: confirmation of HIF-2a inhibitors; 786-0 RCC cells, HIF-2a luciferase reporter luminescence, overnight; inhibition, % at 18.8 µM; 1,800 compounds, 56% hits; shares compounds with HIF-2a inh; AID 651580;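 active = mean inhibition across four replicates of at least 40 percent at the single tested concentration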
HIF-1a counter: HIF-1a inhibition counter-screen for HIF-2a hits. MiaPaCa-2 HIF-1a luciferase reporter, desferoxamine, overnight. inhibition, % at 18.8 µM. AID 651589. shares compounds with HIF-2a inh. 1,800 compounds, 72% hits;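 active = mean inhibition of the reporter signal across four replicates at the single tested dose of 50% or more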
A number is an active result; - = inactive; . = no result given. Most compounds without a hit are left out; they make up all but 2.8% or so of the library.

SMILES	KKLEB cytotox	Peg3 prom inh	B2AR ag	CF NFkB block	HIF-2a inh	MITF TRPM1 inh	HIF-2a inh conf	HIF-1a counter	others
COC(=O)C1(C(=O)OC)CCCCN(S(=O)(=O)c2ccc(C)cc2)CCC1	.	.	.	.	-	.	.	.
COc1ccc(NC(=O)c2cc(-c3cccnc3)nc3ccc(C)cc23)cc1OC	-	-	-	-	-	-	.	.
CCOC(=O)COc1ccc(S(=O)(=O)N2CCN(c3ccccc3)CC2)cc1	-	-	-	-	67	-	-	-
Cc1ccc(S(=O)(=O)N2C[C@H]3C(=O)C[C@@H](c4ccccc4)N(S(=O)(=O)c4cccc(C)c4)[C@H]3C[C@H]2c2ccccc2)cc1	-	-	.	-	-	.	.	.
CCSC1(SCC)N=C(N)C2(C#N)C(c3ccccc3)NC3=C(CCC3)C12C#N (stereo not drawn)	-	-	-	-	-	-	.	.
COc1ccc(C(CC(=O)c2ccc(C)cc2)C(C#N)C#N)cc1OC (stereo not drawn)	-89	93	-	102	56	-	-	105
Cc1ccc(NC(=O)c2cc3ccccc3o2)cc1S(=O)(=O)N(C)C	-	-	-	-	-	-	.	.
CCOC(=O)Cc1csc(NC(=S)NC(=O)c2ccc(C)cc2)n1	-	-	-	-	96	-	99	97
Clc1ccc(Cn2ncc3c(N4CCCCC4)ncnc32)cc1	-	-	-	-	-	-	.	.
COc1ccc(/C=N/n2cnc3c([nH]c4ccc(F)cc43)c2=O)cc1CN1CCCC1	-	91	-	-	-	86	.	.	Mdm2 MdmX conf=100
COc1ccc2[nH]c(=O)cc(C(=O)O)c2c1	-	-	-	-	-	-	.	.
COc1ccc(-c2cc(C(=O)N3CCCCCC3)c3ccccc3n2)c(OC)c1	-	-	-	-	-	-	.	.
COc1ccc(C(=O)/C=C/C(=O)N(CC(=O)NCCC(C)C)Cc2cccs2)c(O)c1	-	105.2	119.7	-	95.7	84.0	91.4	55.9
C[C@@H]1CN([C@H](C)CO)C(=O)CCCn2cc(nn2)CO[C@H]1CN(C)S(=O)(=O)c1ccccc1	-	-	.	-	-	.	.	.
O=C(NCCc1ccncc1)Nc1cccc(Cl)c1	-	-	-	-	-	-	.	.
Cc1cc(Br)cn2c(Cc3ccsc3)c(-c3ccc(F)cc3)nc12	-	-	.	-	-	.	.	.
CC(C)(C)c1ccc(-c2noc(CCC(N)=O)n2)cc1	-	-	-	-	87	71	94	-
S=C(N/N=C/c1ccc2ncccc2c1)Nc1ccccc1	-	-	-	-	48	-	-	63
CCOC(=O)/C(=C\c1ccccc1)C(=O)c1cc(C(C)=O)c(Nc2ccccc2)s1	-	104	-	-	95	-	88	107
N#C/C(=C\C=C\c1ccccc1[N+](=O)[O-])C(=O)NCc1ccccc1	-	105	-	-	81	69	61	102
COCc1ccc(C(=O)N2CCCC(N3CCN(c4cccc(Cl)c4)CC3)C2)s1 (stereo not drawn)	-	-	.	-	-	.	.	.
COC(=O)C=C1CCC2C3CC(F)C4(O)CC(=O)CCC4(C)C3C(=O)CC12C (stereo not drawn)	-	-	-	-	-	-	.	.
CCCCC[C@@H]1CCCCC[C@@H](O)C[C@@H](O)[C@H](O)/C=C/C(=O)O1	.	.	.	.	-	.	.	.
COCCNC(=O)c1cc2c(c(-c3cccc(-c4cc5ccccc5o4)c3)n1)[C@H](CCO)N(S(=O)C(C)(C)C)C2 (stereo partly drawn)	-	-	.	-	-	.	.	.
CNc1nc(Nc2ccc(C)cc2C)c2sccc2n1	-	-	.	-	-	.	.	.
SMILES	KKLEB cytotox	Peg3 prom inh	B2AR ag	CF NFkB block	HIF-2a inh	MITF TRPM1 inh	HIF-2a inh conf	HIF-1a counter	others
CCCC1CCC(C(=O)n2nc(N)c3cc4ccc(OC)cc4nc32)CC1 (stereo not drawn)	-	-	-	-	-	.	.	.
CC[C@@H](NC(=O)[C@@H](Cc1ccccc1)NC(=O)CC[C@H]1O[C@@H](n2ccc(=O)[nH]c2=O)[C@H](O)[C@@H]1O)c1ccccc1	-	-	.	-	-	.	.	.
COc1cc(NC(=O)c2cccc([N+](=O)[O-])c2)ccc1NC(=O)c1ccco1	-	-	-	-	-	-	.	.
O=C(O)c1ccc(N/N=C/c2c[nH]c3ccccc23)cc1	-	67.2	-	-	51.5	-	78.2	59.9
Nc1nnnn1/N=C/C(Br)=C/c1ccccc1	-94	114	-	91	83	85	-	104	Mdm2 MdmX conf=103
CC(C)n1c(SCc2cc(=O)[nH]c3ccccc23)nc2c1c(=O)n(C)c(=O)n2C	-	-	-	-	-	-	.	.
Cc1cccn2c(=O)c3cc(C(=O)NCCc4ccccc4)c(=N)n(Cc4ccco4)c3nc12	-	-	-	-	93.2	-	-	83.2	Mdm2 MdmX conf=29.0
C#CCN(C[C@@H]1[C@@H](OC(=O)Nc2cccs2)[C@@H](OC(=O)Nc2cccs2)Cn2c(=O)ccc(=O)n21)S(=O)(=O)c1ccc(C)cc1	-60.3	96.2	.	81.2	97.2	.	96.4	107.6
CCOC(=O)C1CN(C(=O)OCC)CC1=NNC(N)=O (stereo not drawn)	-	-	.	-	-	.	.	.
CCN(CC)C(=O)c1csc([C@@H]2O[C@H](CO)[C@H](O)[C@H](O)[C@H]2O)n1	-	-	.	-	-	.	.	.
COC(=O)c1ccc2nc(Nc3nc4c(F)cc(F)cc4s3)sc2c1	-	75.3	-	-	90.2	94.8	93.6	90.3
COc1ccc(S(=O)(=O)NC(=O)C2(C)CCN2C(=O)Cc2cccc3ccccc23)cc1 (stereo not drawn)	-	-	.	-	-	.	.	.
CCN(CC)CCNC(=O)C(Cl)=C1C(Cl)=C(Cl)C(Cl)=C1Cl	-	97	-	-	67	-	-	61
CCOC(=O)c1c(NC(=O)/C=C/C(=O)O)sc(C)c1-c1ccc(C(C)(C)C)cc1	-86	-	-	66	-	-	.	.	Mdm2 MdmX conf=103
COc1cc(/C=C2/CCC/C(=C\c3cc(O)c(OC)c(Cl)c3)C2=O)cc(Cl)c1O	-	-	-	-	91	-	.	.	Mdm2 MdmX conf=103
CCN1CCc2c(sc(NC(=O)c3ccc(S(=O)(=O)N4CCOCC4)cc3)c2C(N)=O)C1	-	-	-	-	-	-	.	.
COC(=O)c1[nH]c2ccc(Br)cc2c1NC(=O)CN1CCN(C2CCCCC2)CC1	-	104	-	-	68	86	-	104	Mdm2 MdmX conf=103
Cn1nnnc1N=N/C(=N/Nc1ccccc1)c1ccccc1	-	52.1	-	-	-	-	.	.	Mdm2 MdmX conf=91.0
Cc1ccc(S(=O)(=O)N2CCN(C(=O)N3CCCCC3)CC2)c(C)c1	-	-	.	-	-	.	.	.
COc1ccc(CC(N)c2csc(NC(=O)c3ccc(OC)cc3)n2)cc1 (stereo not drawn)	-	-	.	-	-	.	.	.
O=C(Nc1cccc(Cl)c1)Nc1nnc(-c2ccncc2)s1	-57.7	-	-	72.8	-	-	.	.	Mdm2 MdmX conf=102.0
Cc1cc2c(cc1C)-n1nnnc1C(N1CCN(c3ccccc3F)CC1)C(=O)N2 (stereo not drawn)	.	.	.	.	-	.	.	.
CN(c1ccccc1)S(=O)(=O)c1ccc(NC(=O)c2nc(S(C)(=O)=O)ncc2Cl)cc1	-	110.6	89.5	107.8	64.8	100.5	99.5	94.1	Mdm2 MdmX conf=103.2
